# Laboratory results reported in PubChem BioAssay.
# Active and inactive are the calls of the source.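 Rule for the calls: active = inhibition at or above 50% relative to wild type and mutant plate controls; inactive = inhibition below 50%.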
# Assay: loss of swimming-algae plug formation – whole organism, Chlamydomonas reinhardtii, WT vs cilia-less mutant, absorbance, 96-well, primary screen (AID 463189);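 note: 0% = wild type cc124 cells in DMSO and 100% = ciliumless bld1 mutant cells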
# Settings: Chlamydomonas reinhardtii gravitaxis, OD600 absorbance, 2 days; at 10 µM; stronger effect = higher value
row,Compound,inhibition
1,NC[C@@H]1O[C@H](C23CC4CC(CC(C4)C2)C3)Cc2c1ccc(O)c2O,0.204% (inactive)
2,C[C@H](O)C(=O)C1=Nc2c(nc(N)[nH]c2=O)NC1,7.45% (inactive)
3,NS(=O)(=O)c1cc2c(cc1Cl)NC(C1CC3C=CC1C3)NS2(=O)=O (stereo not given),-0.288% (inactive)
4,CCn1cc(C(=O)O)c(=O)c2ccc(Cc3ccccc3)nc21,6.19% (inactive)
5,CC1=C(/C=C/C(C)=C/C=C/C(C)=C\C(=O)O)C(C)(C)CCC1,-3.51% (inactive)
6,CC(=O)OCC1=C(C(=O)O)N2C(=O)[C@@H](NC(=O)CSc3ccncc3)[C@H]2SC1,6.67% (inactive)
7,CCCCCCCC/C=C\CCCCCCCC(=O)NCCc1ccc(O)c(O)c1,-1.34% (inactive)
8,CC(C)NC[C@H](O)COc1ccc(CC(N)=O)cc1,-3.21% (inactive)
9,Cn1cnc2c(NC3CCCC3)ncnc21,0.556% (inactive)
10,CC(O)C(O)[C@H]1CNc2nc(N)[nH]c(=O)c2N1 (stereo not given in full),6.73% (inactive)
11,O=S(=O)(c1cccc2c(I)cccc12)N1CCCNCC1,-1.51% (inactive)
12,C[C@H]1c2cccc(O)c2C(O)=C2C(=O)[C@]3(O)C(O)=C(C(N)=O)C(=O)[C@@H](N(C)C)[C@@H]3[C@@H](O)[C@@H]21,64.7% (active)
13,CN1CCN(CC/C=C2/c3ccccc3Sc3ccc(S(=O)(=O)N(C)C)cc32)CC1,19.2% (inactive)
14,NC/C=C/C(=O)O,9.04% (inactive)
15,Cc1nc(N=Nc2ccc(S(=O)(=O)O)cc2S(=O)(=O)O)c(COP(=O)(O)O)c(C=O)c1O,2.65% (inactive)
16,CSC(=N)N,7.24% (inactive)
17,C[C@@H](Oc1ccc(Oc2cnc3ccc(Cl)cc3n2)cc1)C(=O)O,9.86% (inactive)
18,CNCC[C@@H](Oc1ccc(C(F)(F)F)cc1)c1ccccc1,34% (inactive)
19,CCCc1c(OCCCOc2ccc(OCC(=O)O)cc2)ccc(C(C)=O)c1O,0.316% (inactive)
20,NCCS,8.28% (inactive)

row,Compound,inhibition
1,CCCCCC(O)CCCC(=O)O (stereo not given),-1.48% (inactive)
2,NCCCC(=O)O,-6.87% (inactive)
3,O=C(O)CCCC[C@@H]1CCSS1,4.4% (inactive)
4,CN1CCc2cc(Cl)c(O)cc2[C@@H](c2ccccc2)C1,5.1% (inactive)
5,CC(=O)[C@H]1CCC2C3CC=C4C[C@@H](OS(=O)(=O)O)CC[C@]4(C)C3CC[C@@]21C (stereo not given in full),4.69% (inactive)
6,CN(CCOc1ccc(C[C@H](Nc2ccccc2C(=O)c2ccccc2)C(=O)O)cc1)c1ccccn1,1.04% (inactive)
7,COc1cc2c(CCNC(C)=O)c[nH]c2cc1O,-0.037% (inactive)
8,Cc1ccc(C(=O)Nc2ccc(S(=O)(=O)O)c3cc(S(=O)(=O)O)cc(S(=O)(=O)O)c23)cc1NC(=O)c1cccc(NC(=O)Nc2cccc(C(=O)Nc3cc(C(=O)Nc4ccc(S(=O)(=O)O)c5cc(S(=O)(=O)O)cc(S(=O)(=O)O)c45)ccc3C)c2)c1,-3.04% (inactive)
9,COC1=C(OC)C(=O)c2ccccc2C1=O,159% (active)
10,OC1(c2ccc(Cl)cc2)CCN(Cc2c[nH]c3ccccc23)CC1,21.4% (inactive)
11,NCCCCN=C(N)N,5.23% (inactive)
12,Cn1cc(C(=O)OCC2CCN(CCNS(C)(=O)=O)CC2)c2ccccc21,6.02% (inactive)
13,COc1ccc2c(c1)c(CC(=O)O)c(C)n2Cc1ccc(F)cc1,4.4% (inactive)
14,CC(=O)Oc1ccccc1C(=O)O,-5.84% (inactive)
15,N[C@@H](CS(=O)O)C(=O)O,7.29% (inactive)
16,O=C1c2c(O)ccc(O)c2C(=O)c2c(NCCNCCO)ccc(NCCNCCO)c21,28.8% (inactive)
17,N#CC(=C(\N)Sc1ccccc1N)/C(C#N)=C(/N)Sc1ccccc1N,13.7% (inactive)
18,COc1ccccc1CNCCCCCCNCCCCCCCCNCCCCCCNCc1ccccc1OC,126% (active)
19,Cc1cn[nH]c1,7.85% (inactive)
20,CN1CCc2ccccc2Cc2[nH]c3ccccc3c2CC1,10.8% (inactive)
